{"source": "PubChem BioAssay (NCI)", "note": "This is part of a sample that, as a whole, favours compounds with a hit. Of some 79,000 tested, about 15% had one in any assay. Active and inactive are the calls of the source. No stated cut-off is given here; in the data, active means growth inhibition above about 70%; inactive means the rest.", "data": [{"assay": "NCI Yeast Anticancer Drug Screen. Data for the rad50EPP+ strain (AID 151);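 further: 0% = growth of vehicle-treated control cultures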", "conditions": "S. cerevisiae rad50 mutant strain, at 33.0 µM, hits give high values", "outline": "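Vehicle-normalised growth inhibition; rad50EPP+ yeast strain, altered in DNA damage repair, compound-treated.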", "values": [{"smiles": "CCOP(=O)(OCC)C(Cc1ccccc1)N=C(c1ccccc1)c1ccccc1", "note": "(stereo not drawn)", "growth inhibition": "81% (active)"}, {"smiles": "CCc1ncnc2cc(OCC3CO3)c(OC)cc12", "note": "(stereo not drawn)", "growth inhibition": "47% (inactive)"}, {"smiles": "CCOC(=O)[C@H]1Nc2ccccc2C2c3ccccc3CC21", "note": "(stereo partly drawn)", "growth inhibition": "31% (inactive)"}, {"smiles": "O=CNc1ccc2c(c1)C(=O)c1ccccc1-2", "growth inhibition": "86% (active)"}, {"smiles": "CCOc1ccc2c(c1)c(CC(=O)O)cn2C", "growth inhibition": "94% (active)"}, {"smiles": "OC1CSCCCSCCSCCCSC1", "growth inhibition": "-29% (inactive)"}, {"smiles": "N#Cc1c(N)[nH]c2ccc(Sc3ccccc3)cc12", "growth inhibition": "33% (inactive)"}, {"smiles": "Cc1ccc(-c2ccc(Nc3c4ccccc4nc4ccccc34)cc2)cn1", "growth inhibition": "95% (active)"}, {"smiles": "c1ccc2c(c1)NC(NC1Nc3ccccc3N1)N2", "growth inhibition": "38% (inactive)"}, {"smiles": "OC(COc1cccc2ccccc12)CN1CCOCC1", "note": "(stereo not drawn)", "growth inhibition": "-9% (inactive)"}, {"smiles": "CCC/C(Cl)=N\\OC(=O)Nc1ccc(Br)cc1", "growth inhibition": "77% (active)"}, {"smiles": "COc1ccc(/C=C2\\SC(=S)N(/C=C/c3nc4ccccc4[nH]c3=O)C2=O)cc1OC", "growth inhibition": "50% (inactive)"}, {"smiles": "O=C(NNc1ccnc2cc(Cl)ccc12)/C(=C\\c1ccccc1Cl)NC(=O)c1ccccc1", "growth inhibition": "95% (active)"}, {"smiles": "CSC1=NNC(SC)=NN1", "growth inhibition": "55% (inactive)"}, {"smiles": "Cc1c(C2=C(Br)C(=O)N(C)C2=O)c(=O)n(C)c(=O)n1C", "growth inhibition": "1% (inactive)"}, {"smiles": "NCCNc1ccc(NCCN)c2c1C(=O)c1c(O)ccc(O)c1C2=O", "growth inhibition": "87% (active)"}, {"smiles": "Cn1c(=O)c(-c2ccccc2)c(N=[N+]=[N-])c2ccccc21", "growth inhibition": "4% (inactive)"}, {"smiles": "CCCCCCCCCCCCCCCCCCOCC(O)COP(=O)(O)OCC1OC(n2cc(F)c(=O)[nH]c2=O)CC1O", "note": "(stereo not drawn)", "growth inhibition": "88% (active)"}]}]}
